The list is not random: actives were taken first. Their share in the collection is about 19%.
Pf growth 96h – P. falciparum growth inhibition at 96 hours. P. falciparum luciferase reporter growth, 96 h. Potency, µM (doses to about 28.7 µM), for the others: at the top dose activity change, negative = inhibition, hits mostly inhibitors. 320,000 compounds, 6.9% hits; also: potency is read from the fitted curve at half-maximal effect; % is scaled to controls: 0 for no effect and ±100 for the full control effect
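Parasite growth measured via integrated firefly luciferase reporter in P. falciparum. Infected erythrocytes at 2% hematocrit, 0.05% parasitemia final were treated 96 hours at 37 C under 5% CO2, and luminescence was read.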
AMA1-RON2 inh – disrupts binding of P. falciparum AMA1 to RON2; AlphaScreen AMA1-biotinylated RON2 peptide binding; Potency, µM (top dose mostly 58.2 µM), inactives show at the highest dose activity change, negative = inhibition, actives largely listed as inhibitors; 360,000 compounds, 0.2% hits; AID 720542;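 also: potency is read from the fitted curve at half-maximal effect; 0% = vehicle wells and -100% = peptide control; nearly all actives have a fitted effect of over 45% in size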
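AMA1 (3D7) with his tag at 25 nM final met compounds first, then biotinylated RON2 peptide at 25 nM; detection used donor plus acceptor beads, 10 µg/mL apiece, read by AlphaScreen after 30 min at room temperature.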
Pf growth 48h – P. falciparum growth inhibition at 48 hours (one generation) | Potency, µM (titrated, usually from 28.7 µM), without a hit: top-dose activity change, negative = inhibition, hits mostly inhibitors | 310,000 compounds, 5.9% hits | P. falciparum luciferase growth in erythrocytes, 48 h; also: potency is read from the fitted curve at half-maximal effect; % is scaled to controls: 0 for no effect and ±100 for the full control effect
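Firefly luciferase activity from engineered P. falciparum reports growth; inhibitors lower the luminescent signal. Cultures contained 2% hematocrit erythrocytes at 0.1% final parasitemia.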
SARS PLP yeast – blocks SARS-CoV papain-like protease in a yeast assay | 330,000 compounds, 0.19% hits | S. cerevisiae expressing SARS-CoV PLpro, growth rescue | Potency, µM (titrated, usually from 32.9 µM), for the others: top-dose activity, positive = growth rescue, usual class: activators | AID 485353; calls by dose curve; also: potency is read from the fitted curve at half-maximal effect; 0% is about no effect; nearly all actives have a fitted effect of over 55% in size
Shiga toxin inh – inhibitors of Shiga toxin in Vero cells. Vero cells, Shiga toxin protein synthesis inhibition reporter. inhibition, % at 38.7 µM. 290,000 compounds, 9.2% hits. AID 2315; in the data active = inhibition mostly above about 28%, no sharp cut-off; inactive = mostly below about 43%; also: 0% is about no effect
Cycloheximide cs – counter-screen for Shiga toxin inhibitors: cycloheximide protein synthesis inhibition; cell reporter, cycloheximide protein synthesis inhibition counterscreen; max response, %; 300,000 compounds, 12% hits; in the data active = max response mostly above about 13%, no sharp cut-off; inactive = mostly below about 14%; also: read at 38.3 µM for the half of the compounds with a filed dose; 0% is about no effect
An asterisk follows results filed as active; i = inactive; ? = inconclusive; . = not tested or not shown; [ ] = another dose, or the depositor's remark. Unless noted, calls follow the shape of the dose curve; as a rule, active = well fitted curve in the direction sought with a large enough effect; inconclusive = small, poorly fitted or top-dose-only effect, or another doubt; inactive = no such curve, though single readings can be large; an effect the other way counts as inactive or inconclusive.

SMILES	Pf growth 96h	AMA1-RON2 inh	Pf growth 48h	SARS PLP yeast	Shiga toxin inh	Cycloheximide cs
COc1ccc(NC(=O)N2CCCC2C(=O)Nc2ccccc2F)cc1 (centres undefined)	2.62µM*	-15.3%	17.1%	1.8%	2.1	-3.1
COc1ccc(C(=O)NC(=S)NNC(=O)c2ccccc2C)cc1	.	84.3%	.	.	.	.
COc1ccc(C(=O)NC(=S)Nc2ccc3oc(=O)ccc3c2)cc1[N+](=O)[O-]	-9.9%	60.3%	?	2.4%	-21.5	10.4
Cc1c(Cl)cccc1NS(=O)(=O)c1c(C(=O)N2CCOCC2)c(C)n(C)c1C	-12.8%	9.3%	-18.8%	5.0%	10.5	-1.3
N#C/C(=C\c1ccncc1)c1ccccn1	10.4µM*	-3.5%	?	-3.2%	5.8	2.4
COc1ccccc1N1CCN(Cc2ccco2)CC1	-1.2%[5.75 µM]	?	2.33µM*	1.0%	26.2	16.5
O=C1NC(=S)N/C1=C/c1cccc([N+](=O)[O-])c1O	1.85µM*	9.4%	?	-4.1%	-9.3	7.3
N#CC1(C#N)OC12CCS(=O)(=O)c1ccccc12 (centres undefined)	.	-3.6%	.	.	.	.
CCOC(=O)c1cccc(NC(=S)NC(=O)c2cccnc2)c1	?	25.6%	?	5.7%	11.4	-1.7
N#CCC(=O)Nc1ccc(C(=O)OCC(=O)N2CCN(C(=O)c3ccco3)CC2)cc1	.	0.4%	.	7.1%	.	.
O=C(Nc1cc(Cl)cc(Cl)c1)C(c1ccccc1)N1CCCCC1 (centres undefined)	0.0%	?	0.0%	-7.9%	-11.9	1.6
N#C/C(=C\c1ccc(OCCN2CCOCC2)cc1)C(=O)Nc1ccc(S(N)(=O)=O)cc1	6.57µM*	16.5%	2.7%	0.4%	-29.6	-2.9
Cn1cc(C(=O)N2CCc3ccccc32)cn1	84.8%	7.5%	97.3%	6.7%	49.1*	22.5*
O=C(O)C1CCCN1 (centres undefined)	.	.	.	.	32.2	-4.4
COc1cccc(NC(=O)c2ccccc2-c2ccccc2)c1	39.6%	9.8%	15.3%	7.6%	12.8	-2.3
O=C(NCC(c1ccco1)N1CCCC1)c1ccc(Cl)c(S(=O)(=O)N2CCc3ccccc32)c1 (centres undefined)	?	19.8%[11.6 µM]	5.86µM*	9.2%	.	.
CCOc1ccc(C2=CSC3=NCCN23)cc1	33.2%	4.0%	?	1.1%	-3.3	-3.8
CCNc1nc(NC(C)(C)C)nc(SCC(N)=O)n1	?	-8.5%	-11.0%	-0.4%	-6.5	-4.1
CCCNC(=O)C(Cc1ccc(F)cc1)NC(=O)c1ccccc1 (centres undefined)	?	16.9%	11.4%	-1.0%	.	.
COc1ccc(CCNC(=O)CSc2nc3[nH]ncc3c(=O)n2-c2ccc(C)c(Cl)c2)cc1OC	?	5.2%	-80.6%	0.6%	96.4*	40.7*
NC(=O)[C@H](Cc1cc2ccccc2s1)NC(=O)[C@@H]1CC2(CC(c3cccc(NC(=O)[C@@H]4CCC(=O)N4)c3)=NO2)CN1C(=O)/C=C/c1c(F)cccc1Cl (some centres undefined)	2.94µM*	-10.6%	4.15µM*	-6.5%	-4.2	1.6
CC(C)OC(=O)c1ccc2ccc(-c3ccccc3)nc2c1	.	79.5%	.	.	.	.
COC(=O)c1sccc1NC(=O)c1ccc(C(C)C)cc1	10.4µM*	-6.1%	13.7%	-11.3%	7.7	3.2
CCCCn1c(N)c(N(CC(C)C)C(=O)C2CCN(S(=O)(=O)c3ccc(C)cc3C)CC2)c(=O)[nH]c1=O	?	-8.7%	13.1µM*	0.8%	.	.
O=C(Nc1ccc2c(c1)OCO2)C1CCN(C(=O)c2ccc(Br)cc2)CC1	?	0.3%	1.4%[5.75 µM]	0.3%	65.8	13.4
SMILES	Pf growth 96h	AMA1-RON2 inh	Pf growth 48h	SARS PLP yeast	Shiga toxin inh	Cycloheximide cs
c1ccc(-c2nnc(SCc3ccncc3)o2)cc1	.	11.4%	.	.	.	.
CCN1C(=O)/C(=C2\C=Cc3ccccc3N2CC)OC1=S	.	-24.4%	.	.	.	.
Cc1nc2sc3c(NCc4ccco4)ncnc3c2c2c1COC(C)(C)C2	11.7µM*	-10.0%	6.57µM*	-0.1%	-3.5	-1.4
Cc1cc(=O)oc2c3c(cc(OCC(=O)NC(C)C)c12)OC(C)(C)CC3	?	8.9%	9.28µM*	0.4%	-7.8	-3.6
N#Cc1c(/N=C/c2cc3ccccc3s2)sc2c1CCC2	152.2%	-8.4%	216.1%	-13.1%	32.9*	19.9*
COc1ccc(CNS(=O)(=O)c2cc3c4c(c2)C(C)C(=O)N4CCC3)cc1 (centres undefined)	-2.2%	-4.8%	8.7%	0.7%	-11.7	-3.0
Cc1cccc(-c2nc(=S)c3c(o2)CCCC3)c1	.	38.8%	231.7%	-16.6%	129.5*	48.5*
COCCCNC(=O)CC1C(=O)N(Cc2ccccc2)C(C)c2nc3ccccc3n21 (centres undefined)	?	7.2%	?	-4.2%	-8.7	-5.3
CCOCc1cn(CC(=O)c2ccc(Cl)cc2)c(C)nc1=N	.	2.8%	4.15µM*	0.4%	-16.9	-3.5
CCOC(=O)N1CCN(C(=O)CSc2ccc(-c3cccnc3)nn2)CC1	?	.	-15.7%	-4.7%	-9.5	-2.9
CCSc1nnc(NC(=O)[C@@H](NC(=O)c2ccccc2)C(C)C)s1	?	8.9%[11.6 µM]	3.5%	-1.8%	-4.7	-2.3
CC1CCCC(C)N1C(=O)CN1C(=O)C(C)(C)Oc2ccc(C(=O)NC3CCCC3)cc21 (centres undefined)	4.7%[5.75 µM]	5.2%	?	.	0.6	1.4
O=C(O)C1Nc2c(O)cc(Cl)c([N+](=O)[O-])c2C2C=CCC12 (centres undefined)	?	2.24µM*	38.0%	?	-9.2	-5.4
COc1ccc(NC(=O)c2cc(-c3cccs3)on2)cc1	-78.0%	9.4%	108.9%	2.0%	72.7*	29.0*
O=C(Nc1ccc(C(F)(F)F)cc1)C1CCN(S(=O)(=O)c2ccc(N3CCCC3=O)cc2)CC1	?	-12.3%	?	16.9%	-6.3	-1.1
Cc1ccc(NC(=O)CSc2ncn[nH]2)cc1S(=O)(=O)N1CCOCC1	0.0%	12.2%	-25.7%	-0.3%	13.7	18.1
CC(C)(C)OC(=O)NCCc1onc(-c2ccc([N+](=O)[O-])cc2)c1C(=O)O	.	12.3%	.	.	.	.
Cc1ccccc1N=Cc1cccc(O)c1O	3.1%	-12.6%	?	-86.2%	7.0	7.6
CCCCn1c(N)c(N(CCOC)C(=O)C2CCN(S(=O)(=O)c3ccc(C)cc3)CC2)c(=O)[nH]c1=O	-11.4%	-5.0%	9.2%	-7.0%	.	.
O=c1c2c3c(sc2nc2n1CCCCC2)C(O)CCC3 (centres undefined)	?	3.3%	73.3%	0.9%	69.6*	55.5*
COc1ccccc1NS(=O)(=O)c1cc(C(=O)NCCN2CCOCC2)ccc1Cl	10.4µM*	12.0%	7.8%	-1.9%	-14.6	-2.1
Nn1cnc2scc(-c3ccc(Cl)cc3)c2c1=O	5.22µM*	-7.7%	3.9%	-0.4%	-5.6	-3.2

Bioassay records: PubChem, National Center for Advancing Translational Sciences (NCATS)
